Screening data deposited in PubChem BioAssay by National Center for Advancing Translational Sciences (NCATS).
L3MBTL1 inh – blocks human L3MBTL1; Q9Y468; Potency, µM (series often up to 57.1 µM), usual class: inhibitors; actives 0.66% (n = 230,000); AlphaScreen L3MBTL1–H3K9me1 peptide binding; note: nearly all actives have a fitted effect of over 60% in size
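Read-out is AlphaScreen signal from streptavidin donor and nickel chelate acceptor beads (10 ug/mL final each) bridging L3MBTL1 (50 nM) and biotinylated K9-monomethylated H3(1-15) peptide (75 nM), after 30 min compound exposure at room temperature.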
G9a block – blocks human histone lysine methyltransferase G9a; Q96KQ7; G9a H3K9 monomethylation, AlphaScreen, 2 h; Potency, µM (top dose mostly 102 µM), actives largely listed as inhibitors; actives 8.8% (n = 350,000); AID 504332; note: nearly all actives have a fitted effect of over 75% in size
Target sequence (Q96KQ7 913-1193 limits assumed): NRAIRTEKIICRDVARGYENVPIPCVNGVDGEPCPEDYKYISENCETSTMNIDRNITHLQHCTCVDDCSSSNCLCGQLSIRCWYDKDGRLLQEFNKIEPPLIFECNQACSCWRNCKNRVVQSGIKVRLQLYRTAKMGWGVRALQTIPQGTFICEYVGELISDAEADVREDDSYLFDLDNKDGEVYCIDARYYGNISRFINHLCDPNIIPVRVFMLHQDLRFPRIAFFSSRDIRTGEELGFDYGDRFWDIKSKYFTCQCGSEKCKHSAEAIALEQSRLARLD
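G9a (20 nM) was preincubated 15 min with compound, then reacted 2 h at room temperature with 500 nM biotin-H3K9 peptide and 20 µM SAM. Monomethyl-H3K9 detected by AlphaScreen using anti-H3K9me1 antibody.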
HP1b chromo inh – HP1-beta chromodomain-methylated histone interaction inhibition | P83916 | AlphaScreen HP1-beta / biotin-H3K9me3 peptide binding | Potency, µM (doses to about 114 µM), actives largely listed as inhibitors | actives 0.56% (n = 390,000) | AID 540317; note: nearly all actives have a fitted effect of over 70% in size
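AlphaScreen: HP1-beta (50 nM) preformed 30 min with biotin-H3(1-18)K9me3 peptide (50 nM) in PBS pH 7.4, 0.01% Tween-20. Compound added for 30 min at RT, then streptavidin donor/nickel chelate acceptor beads (10 ug/mL) for 30 min.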
BAZ2B inh – inhibitors of human BAZ2B bromodomain; Q9UIF8; AlphaScreen BAZ2B-H3K14Ac peptide displacement; Potency, µM (doses to about 114 µM), usual class: inhibitors; actives 4.4% (n = 360,000); note: nearly all actives have a fitted effect of over 60% in size
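BAZ2B 50 nM plus b-H3(5-23)K14Ac 50 nM, PBS pH 7.4/0.01% Tween-20, 30 min RT; compound added (max 110 uM), 30 min RT; streptavidin donor/Ni-chelate acceptor beads 10 ug/mL final, 20 min dark; AlphaScreen read.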
JMJD2A Tudor – blocks the human JMJD2A Tudor domain. AID 504339. actives 4.4% (n = 390,000). Potency, µM (series often up to 114 µM), most hits filed as inhibitors. AlphaScreen JMJD2A-Tudor / H3K4me3 peptide binding. O75164; note: nearly all actives have a fitted effect of over 50% in size
PI5P4K alpha inh – blocks human PI5P4K alpha kinase activity; P48426; PI5P4Kalpha enzyme, ADP-Glo luminescence, 60 min; hits give low values; max response, %; actives 1.2% (n = 330,000); active = max response of -50% or lower; inconclusive = between -30% and -50%; inactive = -30% or higher; note: value at the top dose of about 77 µM
Target sequence (P48426 whole entry, looked up): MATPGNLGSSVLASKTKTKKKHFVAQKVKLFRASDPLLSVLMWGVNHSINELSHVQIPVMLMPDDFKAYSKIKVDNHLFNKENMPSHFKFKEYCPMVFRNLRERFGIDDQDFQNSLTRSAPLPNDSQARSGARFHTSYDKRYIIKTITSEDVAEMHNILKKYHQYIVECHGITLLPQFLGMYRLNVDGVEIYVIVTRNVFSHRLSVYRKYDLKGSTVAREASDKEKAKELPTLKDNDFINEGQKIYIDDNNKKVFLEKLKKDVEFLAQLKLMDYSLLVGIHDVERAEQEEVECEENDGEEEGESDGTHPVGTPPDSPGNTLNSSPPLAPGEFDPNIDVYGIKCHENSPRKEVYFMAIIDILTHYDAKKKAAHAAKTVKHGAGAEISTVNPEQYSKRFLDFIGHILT
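Compounds were pin-transferred onto PI5P4Kalpha and substrate in HEPES pH 7.4 buffer with EGTA, CHAPS and 5% DMSO. ATP (5 microM final) started the reaction, which ran 60 minutes at room temperature before ADP-Glo detection.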
Hits are given with their value; [ ] = another dose, or the depositor's remark. This is a sample that favours compounds with a hit; in the whole collection about 11% have one here. Unless noted, calls come from the whole dose curve; as a rule, active = well fitted inhibition curve with a large enough effect; inconclusive = small, poorly fitted or top-dose-only effect; inactive = no such curve, though single readings can be large or run the other way.

How did CC(CN1CCN(C)CC1)OC(=O)c1ccccc1Cl (centres undefined) do in these assays?
L3MBTL1 inh: inactive; G9a block: 50µM; HP1b chromo inh: inactive; BAZ2B inh: inconclusive; JMJD2A Tudor: 79µM; PI5P4K alpha inh: inactive

What do the screens show for `COc1ccc(/C=C2\C(=O)NC(=S)N2C(=O)c2ccc(C)cc2)cc1`?
L3MBTL1 inh: inactive; G9a block: inconclusive; HP1b chromo inh: inactive; BAZ2B inh: 50µM; JMJD2A Tudor: 56µM; PI5P4K alpha inh: inconclusive

Results for COc1ccc(C(=O)Nc2cc(C)c(NC(=O)c3ccccn3)cn2)cc1 ?
G9a block: 44.7µM; HP1b chromo inh: inactive; BAZ2B inh: inactive; JMJD2A Tudor: inactive; PI5P4K alpha inh: inactive

What do the screens show for `O=C(COc1ccccc1)Nc1cc(S(=O)(=O)N2CCOCC2)ccc1N1CCCC1`?
L3MBTL1 inh: inactive; G9a block: inconclusive; HP1b chromo inh: inactive; BAZ2B inh: inactive; JMJD2A Tudor: inactive; PI5P4K alpha inh: inactive

How did O=S(=O)(c1cccc2nsnc12)N1CCOCC1 do in these assays?
L3MBTL1 inh: inactive; G9a block: inactive; HP1b chromo inh: inactive; BAZ2B inh: inactive; JMJD2A Tudor: inactive; PI5P4K alpha inh: inactive

Results for Cc1ccc(C(=O)N2c3ccc(C)cc3C(C)(c3ccccc3)CC2(C)C)cc1 (centres undefined) ?
G9a block: inactive; HP1b chromo inh: inactive; BAZ2B inh: inactive; JMJD2A Tudor: inactive

What do the screens show for `CC(C)C[C@H](N)c1nnc(SCc2ccc(Cl)cc2)o1`?
L3MBTL1 inh: inactive; G9a block: inactive[12.7 µM]; HP1b chromo inh: inactive; BAZ2B inh: inactive; JMJD2A Tudor: inactive; PI5P4K alpha inh: inactive

How did O=C1[C@@H]2Cc3c([nH]c4ccccc34)[C@@H](c3ccccc3)N2C(=O)[C@@H]2Cc3c([nH]c4ccccc34)[C@@H](c3ccccc3)N12 do in these assays?
L3MBTL1 inh: inactive; G9a block: 14µM; BAZ2B inh: inconclusive

How did CCN(CCCNC(=O)c1nn(-c2ccc(OC)cc2)c(=O)c2c1c1ccccc1n2C)c1ccccc1 do in these assays?
G9a block: inactive; HP1b chromo inh: inactive; JMJD2A Tudor: inactive

What do the screens show for `Nc1ccccc1SCc1csc(-c2ccc(Cl)cc2)n1`?
L3MBTL1 inh: inactive; G9a block: 35µM; HP1b chromo inh: inactive; BAZ2B inh: inactive; JMJD2A Tudor: inactive; PI5P4K alpha inh: inactive

Results for Cc1ccc(C)c2sc(NC(=O)c3ccc(S(=O)(=O)N4CCC(C)CC4)cc3)nc12 ?
G9a block: inactive; HP1b chromo inh: inactive; BAZ2B inh: inactive; JMJD2A Tudor: inactive

How did Cc1[nH]n(-c2ccccc2)c(=O)c1C(=O)c1ccc(Cl)cc1 do in these assays?
L3MBTL1 inh: inactive; HP1b chromo inh: inactive; BAZ2B inh: inactive; JMJD2A Tudor: 50µM; PI5P4K alpha inh: inactive

Results for CN(CCC1CCOCC1)C(=O)CC1C(=O)NCCN1Cc1ccoc1 (centres undefined) ?
L3MBTL1 inh: inactive; G9a block: inactive; HP1b chromo inh: inactive; BAZ2B inh: inactive; JMJD2A Tudor: inactive; PI5P4K alpha inh: inactive

How did c1csc(CNc2ccnc(-c3ccoc3)n2)c1 do in these assays?
G9a block: inactive[0.501 µM]

What do the screens show for `CN(C)CC[C@H](c1ccc(Br)cc1)c1ccccn1`?
G9a block: inactive[21.5 µM]

Results for COc1ccc2[nH]cc(CCNC(=O)c3ccc4ccccc4n3)c2c1 ?
L3MBTL1 inh: inactive; G9a block: 70.8µM; HP1b chromo inh: inactive; BAZ2B inh: inconclusive; JMJD2A Tudor: inconclusive; PI5P4K alpha inh: inactive

Results for C[N+]1=C(/C=C/Nc2ccccc2Cl)C(C)(C)c2ccccc21 ?
L3MBTL1 inh: inactive; G9a block: 7.9µM; HP1b chromo inh: inactive; BAZ2B inh: inactive; JMJD2A Tudor: inconclusive; PI5P4K alpha inh: inactive

Results for O=C1NC[C@@H](Cc2ccc(O)cc2)N(CCc2cc(C(F)(F)F)cc(C(F)(F)F)c2)C1=O ?
PI5P4K alpha inh: -68.3

How did Cc1ccc(NC(=O)CSc2nc(-c3ccco3)nc3cc(=O)[nH]n23)cc1 do in these assays?
G9a block: inactive; HP1b chromo inh: inactive; BAZ2B inh: inactive; JMJD2A Tudor: inactive

What do the screens show for `c1ccc(-n2cccc2CNC2CCCCC2)cc1`?
L3MBTL1 inh: inactive; G9a block: inconclusive; HP1b chromo inh: inconclusive; BAZ2B inh: inconclusive; JMJD2A Tudor: 3.5µM

Results for O=C(CNCc1ccc(Cl)cc1)Nc1ccc2c(c1)OCCO2 ?
L3MBTL1 inh: inactive; G9a block: 11.2µM; HP1b chromo inh: inconclusive; BAZ2B inh: 56.2µM; JMJD2A Tudor: 17.8µM; PI5P4K alpha inh: inactive

What do the screens show for `Cc1ccc(-n2nc(C)c3c(C(F)(F)F)cc(-c4cccnc4)nc32)cc1C`?
G9a block: inactive; HP1b chromo inh: inactive; BAZ2B inh: inactive; JMJD2A Tudor: inactive

Results for O=C(NCc1cccs1)c1ccc(Cn2c(SCc3cccc(F)c3)nc3cccnc32)cc1 ?
G9a block: inactive; HP1b chromo inh: inactive; BAZ2B inh: inactive; JMJD2A Tudor: inactive

How did CN1CCN(c2ncc3nc(-c4cn(C)c5ccccc45)c(=O)n(CCC#N)c3n2)CC1 do in these assays?
G9a block: inactive[0.501 µM]

Results for Cc1cc(C(=O)O)ccc1-c1ccc(/C=C2\NC(=O)N(Cc3ccc(F)cc3)C2=O)o1 ?
G9a block: 28µM; HP1b chromo inh: inactive; BAZ2B inh: 40µM; JMJD2A Tudor: inconclusive; PI5P4K alpha inh: inactive

Results for CC1(C)CC(=O)C(C(c2ccc3c(c2)OCO3)C2C(=O)CC(C)(C)CC2=O)C(=O)C1 ?
PI5P4K alpha inh: inactive

How did CCN1C(=O)[C@H]2[C@@H](c3ccc(-c4ccc(F)cc4)c(OC)c3)N[C@@](C)(C(=O)OC)[C@H]2C1=O do in these assays?
L3MBTL1 inh: inactive; G9a block: inconclusive; HP1b chromo inh: inactive; BAZ2B inh: 56µM; JMJD2A Tudor: inconclusive; PI5P4K alpha inh: inactive

How did COc1cccc(C2C=C(c3ccc(Br)s3)Nc3ncnn32)c1OC (centres undefined) do in these assays?
L3MBTL1 inh: inactive; G9a block: 28.2µM; HP1b chromo inh: inactive; BAZ2B inh: inconclusive; JMJD2A Tudor: inactive; PI5P4K alpha inh: inactive

What do the screens show for `CC[n+]1ccccc1/C=C/c1ccc(N(C)C)cc1`?
G9a block: 28µM; HP1b chromo inh: inactive; BAZ2B inh: inconclusive; JMJD2A Tudor: inconclusive; PI5P4K alpha inh: inactive

How did Cc1c(Cl)cccc1-n1ncc(C(=O)Nc2ccc(Br)cc2F)c1C1CCNCC1 do in these assays?
G9a block: inactive; HP1b chromo inh: inactive; BAZ2B inh: inactive; JMJD2A Tudor: inactive

What do the screens show for `O=C(Nc1ccc2nc(-c3ccco3)c(-c3ccco3)nc2c1)N1CCCCCC1`?
L3MBTL1 inh: 3.5µM; G9a block: 5µM; HP1b chromo inh: 16µM; BAZ2B inh: 11µM; JMJD2A Tudor: 13µM

What do the screens show for `CC1=NN(c2ccccc2)C(=O)/C1=C/c1cccc(C)c1`?
G9a block: 50µM; HP1b chromo inh: inactive; BAZ2B inh: inconclusive; JMJD2A Tudor: inactive; PI5P4K alpha inh: inactive

What do the screens show for `O=C(NNC(=O)c1ccccc1F)c1ccc2nc[nH]c2c1`?
G9a block: inactive; HP1b chromo inh: inactive; BAZ2B inh: inconclusive; JMJD2A Tudor: inactive; PI5P4K alpha inh: inactive
